Compound activity as filed in PubChem BioAssay.
HT1080-NT tox: qHTS for induction of synthetic lethality in tumor cells producing 2HG: qHTS for the HT-1080-NT fibrosarcoma cell line; HT-1080-NT fibrosarcoma viability, CellTiter-Glo ATP luminescence, 48 h; Potency, µM (top dose mostly 46.1 µM), without a hit: at the highest dose activity, negative = less viability, most hits filed as cytotoxic; 360,000 tested, 1.6% active;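 note: NT is the 2HG producing partner of a matched IDH1 knockdown line; 0% = DMSO-treated cells and -100% = media-only wells without cells; nearly all actives have a fitted effect of over 55% in size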
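HT-1080-NT fibrosarcoma cells (2HG-overproducing), 750 cells/well in RPMI with 5% FBS, dosed after 2 h and incubated 48 h at 37C. CellTiter-Glo luminescence normalized to DMSO and no-cell wells; concentration-response curves fitted and classed.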
HT1080 IDH1KD tx: qHTS for induction of synthetic lethality in tumor cells producing 2HG: qHTS for the HT-1080-IDH1KD cell line; AID 686971, 2013; Potency, µM (highest dose often 46.1 µM), without a hit: top-dose activity, negative = toxicity, most hits filed as cytotoxic; HT-1080 IDH1 knockdown viability, ATP luminescence, 48 h; 360,000 tested, 2% active;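 note: 0% = DMSO wells and -100% = cell-free medium wells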
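% activity derives from luminescence (CellTiter-Glo), normalised to DMSO and no-cell wells. HT-1080-IDH1KD cells, 750/well, had 48 h compound exposure at 37 °C.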
TDP1 cell noCPT: qHTS for Inhibitors of human tyrosyl-DNA phosphodiesterase 1 (TDP1): qHTS in cells in absence of CPT; DT40 Tdp1-/- hTDP1 cells, no CPT, ATP luminescence, 48 h; Potency, µM (series often up to 46.2 µM), inactives show top-dose activity change, negative = growth inhibition, usual class: inhibitors; 420,000 tested, 15% active; AID 686978, 2013; note: nearly all actives have a fitted effect of over 55% in size
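Chicken DT40 Tdp1-/- cells complemented with human TDP1, screened without camptothecin (DMSO vehicle only), 400 cells/well. Compounds pin-transferred, cells incubated at 37 °C for at least 48 hr. Growth read as ATP-dependent luminescence (CellTiter-Glo, 30 min at RT).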
KB-V1 MDR tox: qHTS assay for MDR1-selective chemotherapeutics: Primary screen using the drug-selected MDR subline cells KB-V1 | Potency, µM (highest dose often 46.1 µM), hits mostly cytotoxic | 400,000 tested, 3.4% active | KB-V1 MDR cells viability, CellTiter-Glo, 72 h; note: nearly all actives have a fitted effect of over 60% in size
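Cytotoxicity toward P-gp-expressing KB-V1 cells was determined as loss of CellTiter-Glo luminescence after 72 h at 37 degrees C. Compounds were tested in quantitative HTS format across a concentration range, with curves fitted to normalized data.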
TDP1 cell CPT: qHTS for Inhibitors of human tyrosyl-DNA phosphodiesterase 1 (TDP1): qHTS in cells in presence of CPT. AID 686979, 2013. chicken DT40 Tdp1-/-;hTDP1 cells + 20 nM CPT, ATP luminescence, 48 h. Potency, µM (doses to about 46.2 µM), inactives show at the top dose activity change, negative = growth inhibition, actives largely listed as inhibitors. 420,000 tested, 12% active; note: nearly all actives have a fitted effect of over 55% in size
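Chicken DT40 Tdp1-/- cells complemented with human TDP1, 400 cells/well, exposed to compounds plus 20 nM camptothecin for at least 48 h at 37 C; viability read as ATP content by CellTiter-Glo luminescence.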
KB-3-1 tox: qHTS assay for MDR1-selective chemotherapeutics: Primary screen using the parental adenocarcinoma cell KB-3-1; 400,000 tested, 1.4% active; Potency, µM (highest dose often 46.1 µM), hits mostly cytotoxic; KB-3-1 viability, CellTiter-Glo ATP luminescence, 72 h; note: nearly all actives have a fitted effect of over 60% in size
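Cytotoxicity in the drug-sensitive parental line KB-3-1 was scored as loss of CellTiter-Glo luminescence following 72 h incubation with compound. Values come from curve fitting of normalized concentration-response data.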
* = called active by the depositor; i = inactive; ? = inconclusive; . = no result given. The list is not random: actives were taken first. Their share in the collection is about 19%. Calls come from the whole dose curve; as a rule, active = well fitted curve in the direction sought with a large enough effect; inconclusive = small, poorly fitted or top-dose-only effect, or another doubt; inactive = no such curve, though single readings can be large; an effect the other way counts as inactive or inconclusive. Unless noted, % is set by controls: 0 for no effect and ±100 for the full control effect; potency is the fitted concentration of half-maximal effect.

SMILES	HT1080-NT tox	HT1080 IDH1KD tx	TDP1 cell noCPT	KB-V1 MDR tox	TDP1 cell CPT	KB-3-1 tox
O=c1[nH]c(/C(Cl)=C/c2cc(Cl)ccc2O)nc2cc(Cl)ccc12	-0.9%	-1.8%	13µM*	14.6µM*	13µM*	?
Cc1cc(Cl)n2c(nc3ccccc32)c1C#N	9.2µM*	7.31µM*	0.461µM*	?	0.411µM*	i
COc1ccc(-c2nc3ccc(Br)cn3c2Cc2cccc(F)c2)cc1OC	-26.8%	-20.3%	?	i	?	i
COc1ccccc1CCC(=O)Oc1ccccc1C#N	-3.5%	3.9%	-6.0%	?	-3.0%	i
O=C1OCC/C1=C1/NCCNC1=O	9.8%	7.2%	?	i	-25.1%	?
COC(=O)c1cc(C)cc(=O)o1	4.3%	12.1%	-4.5%	i	-2.6%	i
COc1ccc(Cn2c(=O)c3cccnc3n(CC(=O)Nc3c(C)cc(C)cc3C)c2=O)cc1	.	.	?	i	?	i
COc1cc([C@@H]2Nc3c(F)cccc3[C@@H]3C=CC[C@@H]32)cc(Br)c1OC	.	.	?	i	?	i
CC[N+]1(CC(=O)c2ccc(Cl)cc2)CCCCC1	.	.	-0.5%	i	7.7%	i
COc1ccc(OC)c(C(=O)CN2CCN(S(=O)(=O)c3ccc(Br)cc3)CC2)c1	-3.3%	-2.5%	-18.1%	i	-11.5%	i
C#CCSc1nc(Cc2ccc(Cl)cc2)nc2ccccc12	7.5%	-1.9%	?	16.4µM*	-7.8%	i
CCOC(=O)c1c(C)[nH]c(C)c1S(=O)(=O)N1CCN(c2ccc(Cl)cc2)CC1	.	.	?	i	?	i
CCOc1ccc(NC(=O)c2cc(C3CC3)nc3c2cnn3C(C)C)cc1OC	0.7%	-9.2%	?	i	-29.1%	i
O=C(CSc1ccccc1)Nc1ccc(-c2nc3ccccc3[nH]2)cc1	13µM*	?	10.3µM*	?	23.1µM*	20.6µM*
CC(C(=O)N1CCCCC1)N(C)CC(=O)Nc1ccc(Cl)cc1 (stereo unspecified)	-3.0%	-6.1%	16.4µM*	?	?	i
O=C(NCc1cccs1)c1ccc2sc(C3=C[C@@H](O)[C@@H](O)[C@@H](CO)O3)nc2c1	2.0%	-0.8%	-13.9%	i	-20.1%	i
COc1ccc(C(=O)Nc2cccc(-c3cnc4ccccc4n3)c2)cc1	24.6%	19.0%	?	i	?	i
Cc1ccc2nc(N(CCCN(C)C)C(=O)c3ccc(S(=O)(=O)N4CCCCCC4)cc3)sc2c1	?	18.4µM*	?	i	?	?
O=C(c1ccc(-n2ccnc2)cc1)N1CCCC(CO)(Cc2cccc(Cl)c2)C1 (stereo unspecified)	1.9%	-1.9%	?	i	4.61µM*	i
CCC(C)(C)NC(=O)C(c1ccc(C)o1)N(C(=O)c1csnn1)c1cccc(F)c1 (stereo unspecified)	0.2%	-8.6%	-16.9%	16.4µM*	1.8%	i
Clc1ccc(Cl)c(OCCCCN2CCCCC2)c1	-9.9%	-18.8%	?	i	18.4µM*	i
